Experimental data from ChEMBL document CHEMBL1201862, “PubChem BioAssay data set” (2004).
Screen size: about 400,000 compounds; about 2,100 (0.53%) were called active. Inconclusive results (about 14%) are left out. How the calls were made is not given here. The list comes from a sample in which actives are over-represented; it also holds similar structures and randomly drawn compounds.

What follows are molecules tested against Ataxin-2 (Homo sapiens) (UniProt Q99700) (assay: qHTS for Inhibitors of ATXN expression.).
Format: functional

Ataxin-2 (Homo sapiens), sequence (Q99700 whole entry): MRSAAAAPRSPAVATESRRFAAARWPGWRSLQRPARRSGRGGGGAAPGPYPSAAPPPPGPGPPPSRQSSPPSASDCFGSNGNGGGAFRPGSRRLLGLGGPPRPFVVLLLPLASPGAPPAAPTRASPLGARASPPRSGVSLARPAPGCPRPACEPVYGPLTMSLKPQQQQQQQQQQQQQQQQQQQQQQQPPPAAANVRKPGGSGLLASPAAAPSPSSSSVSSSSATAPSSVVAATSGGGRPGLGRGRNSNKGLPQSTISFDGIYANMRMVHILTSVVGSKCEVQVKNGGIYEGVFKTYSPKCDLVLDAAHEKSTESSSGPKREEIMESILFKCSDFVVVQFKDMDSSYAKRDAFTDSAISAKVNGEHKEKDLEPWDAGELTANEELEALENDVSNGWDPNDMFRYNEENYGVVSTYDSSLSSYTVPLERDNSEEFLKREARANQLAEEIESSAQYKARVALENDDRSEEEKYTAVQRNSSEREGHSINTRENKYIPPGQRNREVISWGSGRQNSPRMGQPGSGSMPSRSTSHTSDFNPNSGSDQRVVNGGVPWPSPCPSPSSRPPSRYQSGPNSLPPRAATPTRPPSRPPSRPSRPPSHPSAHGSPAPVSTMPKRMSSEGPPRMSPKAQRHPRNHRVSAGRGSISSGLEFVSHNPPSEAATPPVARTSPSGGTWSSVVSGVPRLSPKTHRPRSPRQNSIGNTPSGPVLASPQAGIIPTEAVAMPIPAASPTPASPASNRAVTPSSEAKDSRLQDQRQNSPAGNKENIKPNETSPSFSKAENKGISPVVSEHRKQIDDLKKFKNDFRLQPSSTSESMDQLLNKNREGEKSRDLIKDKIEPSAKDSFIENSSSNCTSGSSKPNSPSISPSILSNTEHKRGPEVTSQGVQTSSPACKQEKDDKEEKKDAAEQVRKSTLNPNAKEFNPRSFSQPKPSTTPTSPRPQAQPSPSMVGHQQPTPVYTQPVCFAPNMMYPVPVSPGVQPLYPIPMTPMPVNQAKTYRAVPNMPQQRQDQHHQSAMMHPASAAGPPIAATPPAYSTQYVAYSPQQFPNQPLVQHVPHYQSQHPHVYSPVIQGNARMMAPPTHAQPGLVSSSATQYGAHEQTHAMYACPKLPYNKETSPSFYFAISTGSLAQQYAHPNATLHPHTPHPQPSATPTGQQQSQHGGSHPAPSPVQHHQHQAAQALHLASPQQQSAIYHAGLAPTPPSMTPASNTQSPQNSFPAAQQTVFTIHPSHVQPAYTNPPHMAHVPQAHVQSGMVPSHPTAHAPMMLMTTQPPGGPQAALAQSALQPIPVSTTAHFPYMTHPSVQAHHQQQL

SMILES	Potency
NC(c1ccccc1)c1csc(NC(=O)Nc2ccc(OC(F)(F)F)cc2)n1 (stereo not drawn)	39.8 µM (active)
C[C@H](NC(=O)c1[nH]cnc1C(=O)NCc1ccc(CNC(=O)OC(C)(C)C)cc1)C(=O)OCc1ccccc1	25.1 µM (active)
CCOCCCn1/c(=N/C(C)=O)c(C(=O)OCC)cc2c(=O)n3ccccc3nc21	inactive
COc1cc(C(=O)NCCNc2nc3ccc(C)cc3cc2C#N)cc(OC)c1OC	inactive
CCCCCC(=O)NNC1=NCC(Cc2ccccc2)S1 (stereo not drawn)	inactive
CCOC(=O)c1cc2c(OC)c(OC)ccc2c2ncc(C#N)c(O)c12	inactive
CCCn1c(O)c(C(=O)NCCc2ccc(OC)cc2)c(=O)c2ccccc21	inactive
NN=C(S)NCCc1ccccc1	inactive
O=C(N/N=C/c1cccc2cccnc12)[C@H]1C[C@@H]1c1ccccc1	inactive
O=C(O)/C=C/c1nc(-c2ccccc2)n2ccccc12	inactive
COc1ccc(N2C3=C(C(=O)CC(C)(C)C3)C(c3cnn(C)c3)C3=C2CC(C)(C)CC3=O)cc1	inactive
Cc1c(CC(=O)N2CCN(C(=O)C3COc4ccccc4O3)CC2)c(=O)oc2cc(O)c(Cl)cc12 (stereo not drawn)	inactive
CCOC(=O)Cc1csc(NC(=O)COc2ccc3c(C)cc(=O)oc3c2)n1	inactive
O=C(CN(CCc1ccccc1)C(=O)c1csnn1)NCc1ccc(F)cc1	inactive
COc1ccc2[nH]cc(/C=C/C(=O)c3ccccc3)c2c1	inactive
N=c1n(CCN2CCCC2)c2ccccc2n1CC(O)c1ccc(Cl)c(Cl)c1 (stereo not drawn)	31.6 µM (active)
CN(C(=O)COC(=O)/C=C/c1ccc2ccccc2n1)C1CCS(=O)(=O)C1 (stereo not drawn)	inactive
CCOC(=O)N1CCN(C(=O)c2cccn3c(=O)c4cc(Br)ccc4nc23)CC1	inactive
Cc1cc(N2CCN(C)CC2)nc2ccc(NC(=O)Nc3ccccc3)cc12	17.8 µM (active)
COc1cc(/C=C/C(=O)OCC(=O)N2CCC(Cc3ccccc3)CC2)ccc1O	inactive
Cc1cc(C(=O)COC(=O)Cc2c(F)cccc2Cl)c(C)n1C	inactive
COCCNC(=O)c1ccc(Cn2c(SCC(N)=O)nc3ccccc3c2=O)cc1	inactive
COc1ccc(-c2cc3ccc(O)c(CN4CCC(C)CC4)c3oc2=O)cc1OC	inactive
CCOC(=O)c1ccc(NC(=O)CC2Nc3ccccc3NC2=O)cc1 (stereo not drawn)	inactive
Cc1ccc(-c2nc3ccc(C)cn3c2Cc2ccsc2)cc1	22.4 µM (active)
CCN(CC)c1ccc(C(=O)N/N=C/c2ccc(N3CCOCC3)cc2)cc1	inactive
COc1ccccc1Sc1ccccc1/C=N/NC(N)=O	39.8 µM (active)
Oc1nc2ccccc2nc1/C=C/c1ccc(Cl)cc1	inactive
